High-throughput results: PubChem, National Center for Advancing Translational Sciences (NCATS)
Most compounds without a hit are left out; they make up all but 11% or so of the library.
3T3 cytotox: cytotoxic compounds in NIH 3T3 cells. NIH 3T3 viability, CellTiter-Glo ATP luminescence, 48-72 h. Potency, µM (doses to about 96.7 µM), for inactives: at the highest dose activity change, negative = cytotoxicity, actives largely listed as inhibitors. 4.3% of 94,000 active; also: nearly all actives have a fitted effect of over 55% in size
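NIH 3T3 cells at 400 cells/well received 23 nL of compound by pintool and were incubated 48 or 72 h at 37 °C. Viability was read as ATP-coupled CellTiter-Glo luminescence.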
NPR1 antag: antagonists of human natriuretic peptide receptor Npr1. P16066. AID 1347048. 1.6% of 76,000 active. Potency, µM (series often up to 46.3 µM), inactives show at the top dose activity change, negative = inhibition, most hits filed as inhibitors. HEK293 hNpr1 GloSensor cGMP, ANP-stimulated luminescence; calls by dose curve; also: nearly all actives have a fitted effect of over 60% in size
Target sequence (P16066 whole entry, looked up): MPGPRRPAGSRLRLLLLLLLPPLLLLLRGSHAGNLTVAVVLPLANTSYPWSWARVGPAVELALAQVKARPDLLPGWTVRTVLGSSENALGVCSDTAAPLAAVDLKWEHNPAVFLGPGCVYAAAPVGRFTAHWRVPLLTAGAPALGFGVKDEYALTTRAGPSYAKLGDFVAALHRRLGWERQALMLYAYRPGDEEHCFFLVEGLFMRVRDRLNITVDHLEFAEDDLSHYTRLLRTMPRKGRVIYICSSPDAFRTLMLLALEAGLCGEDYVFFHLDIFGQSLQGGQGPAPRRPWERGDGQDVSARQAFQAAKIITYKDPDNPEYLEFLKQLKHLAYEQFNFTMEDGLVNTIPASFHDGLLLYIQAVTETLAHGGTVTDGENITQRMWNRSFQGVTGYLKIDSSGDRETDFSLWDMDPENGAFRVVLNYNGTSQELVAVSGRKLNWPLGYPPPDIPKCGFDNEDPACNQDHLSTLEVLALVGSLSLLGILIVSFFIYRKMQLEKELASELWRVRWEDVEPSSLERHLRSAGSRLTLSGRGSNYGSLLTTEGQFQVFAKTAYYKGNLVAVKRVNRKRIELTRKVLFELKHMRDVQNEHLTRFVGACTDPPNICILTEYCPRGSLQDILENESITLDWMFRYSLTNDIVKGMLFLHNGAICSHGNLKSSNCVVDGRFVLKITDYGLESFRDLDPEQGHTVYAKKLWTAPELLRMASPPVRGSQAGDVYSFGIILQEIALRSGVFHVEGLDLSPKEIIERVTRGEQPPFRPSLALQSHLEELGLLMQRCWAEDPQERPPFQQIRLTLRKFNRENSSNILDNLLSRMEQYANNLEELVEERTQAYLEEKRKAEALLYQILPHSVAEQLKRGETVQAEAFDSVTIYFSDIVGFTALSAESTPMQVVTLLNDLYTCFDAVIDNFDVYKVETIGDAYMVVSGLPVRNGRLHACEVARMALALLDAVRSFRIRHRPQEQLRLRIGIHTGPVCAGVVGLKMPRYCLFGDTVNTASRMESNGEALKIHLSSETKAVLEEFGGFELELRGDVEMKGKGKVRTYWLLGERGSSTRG
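Compound pre-incubated 30 min at room temperature on GloSensor-loaded HEK293 cells stably carrying hNpr1 and the pGS-40F cGMP biosensor. Stimulation uses hNppA at 0.1 nM final; luminescence is taken at baseline and 20 min post-agonist.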
FLuc inh: Photinus pyralis luciferase inhibition. P08659. purified P. pyralis luciferase, luminescence, biochemical. Potency, µM (series often up to 115 µM), usual class: inhibitors. 2.5% of 76,000 active. AID 1347043; also: nearly all actives have a fitted effect of over 65% in size
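Luminescence read by CCD imaging after purified firefly luciferase (10nM final) was added to substrate buffer holding 10uM D-luciferin and 10uM ATP, pH 7.5, pre-dosed with compound.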
HEK cytotox: HEK 293 cell cytotoxicity | 6.6% of 94,000 active | Potency, µM (doses to about 115 µM), without a hit: at the top dose activity change, negative = cytotoxicity, most hits filed as inhibitors | HEK 293 viability, ATP luminescence (CellTiter-Glo), 48-72 h; also: nearly all actives have a fitted effect of over 60% in size
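Viability of HEK 293 cells, plated at 250 cells/well, was judged by cellular ATP after compound treatment for 48 or 72 hr. Luminescence was imaged 10 min after CellTiter-Glo addition at room temperature.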
The depositor's hits bear a star; [ ] = another dose, or the depositor's remark. Unless noted, calls follow the shape of the dose curve; as a rule, active = well fitted curve in the direction sought with a large enough effect; inconclusive = small, poorly fitted or top-dose-only effect, or another doubt; inactive = no such curve, though single readings can be large; an effect the other way counts as inactive or inconclusive. % is scaled to controls: 0 for no effect and ±100 for the full control effect; potency is read from the fitted curve at half-maximal effect.

For CC(C)c1nc2c(c(-c3ccc(O)cc3)n1)CN([S+](=O)([O-])c1cccc(C(F)(F)F)c1)CC2 the results were 3T3 cytotox 17.8µM*, NPR1 antag 14.0%, FLuc inh inactive and HEK cytotox inconclusive.
CC(=O)N1CCC2(CC1)CC(N(Cc1ccc(F)cc1)C1CC1)CCO2 (centres undefined) was read as 3T3 cytotox 4.4%, NPR1 antag 4.0%, FLuc inh inactive and HEK cytotox -10.7%.
For COc1ccccc1-c1nnc([C@H]2CCN(CC3CCCCC3)C2)o1 the results were 3T3 cytotox inconclusive, NPR1 antag 6.3%[70.6 µM], FLuc inh inactive and HEK cytotox inconclusive.
For O=C(Cc1ccc(Cl)cc1)NC1CCN(c2cc(-c3cccs3)[nH]n2)C1 (centres undefined) the results were 3T3 cytotox inconclusive, NPR1 antag -17.4%, FLuc inh inactive and HEK cytotox inconclusive.
For O=C(COc1ccccc1)N1C[C@@H](F)[C@@H](OCc2nc3ncccc3[nH]2)C1 the results were 3T3 cytotox -8.2%[174 µM], NPR1 antag -1.0%[70.6 µM], FLuc inh inactive and HEK cytotox -1.4%[172 µM].
For O=C(Cc1cccc(Cl)c1)N1CCCC(C(=O)N2CCCC2c2nc3ccncc3[nH]2)C1 (centres undefined) the results were 3T3 cytotox inactive and HEK cytotox 1.6%.
Screening COc1ccc(-c2cc3c(=O)n(CCNC(=O)c4sccc4C)ccn3n2)cc1 returned 3T3 cytotox -18.4%, NPR1 antag -13.1%, FLuc inh 4.47µM* and HEK cytotox inconclusive.
For CC(=O)NC1(C)CCCN(Cc2cc(-c3ccccc3)cs2)C1 (centres undefined) the results were 3T3 cytotox inconclusive, NPR1 antag 4.2%[70.6 µM], FLuc inh inactive and HEK cytotox inconclusive.
O=C1[C@@H]2C[C@@H](CN2C2CCCC2)Oc2ccccc2N1Cc1ccccc1 was read as 3T3 cytotox inconclusive, NPR1 antag -28.9%[70.6 µM], FLuc inh inactive and HEK cytotox 100µM*.
For Cc1noc(C2CC3(CCN(C(=O)CCC4CCCC4)CC3)CN2C)n1 (centres undefined) the results were 3T3 cytotox -0.3%, NPR1 antag 3.3%, FLuc inh inactive and HEK cytotox -21.4%.
For Cn1ncc2c(C(=O)N3CCN(Cc4ccccc4)CC3)cc(-c3ccccc3C(F)(F)F)nc21 the results were 3T3 cytotox inconclusive and HEK cytotox 44.7µM*.
O=C1Nc2ccccc2NC12CCN(Cc1c(F)cccc1Cl)CC2 was read as 3T3 cytotox inconclusive, NPR1 antag -15.9%, FLuc inh inactive and HEK cytotox inconclusive.
For O=S(=O)(c1ccc2c(c1)CCC2)N1CCCCC1c1nc(CCOCC2CC2)no1 (centres undefined) the results were 3T3 cytotox 28.2µM*, NPR1 antag -12.5%, FLuc inh inactive and HEK cytotox 39.8µM*.
Screening COc1ccc(-c2cc3c(=O)n(CCNC(=O)c4ccc(OC)c(OC)c4)ccn3n2)cc1 returned 3T3 cytotox -9.5%, NPR1 antag -23.2%, FLuc inh inconclusive and HEK cytotox inconclusive.
Cc1ccc(C)c2c(C)c(C(=O)N3CCCC(O)(CN4CCCC4)C3)[nH]c12 (centres undefined) was read as 3T3 cytotox inconclusive, NPR1 antag 0.3%, FLuc inh inactive and HEK cytotox inconclusive.
Cn1cc(CN2CCNc3cc(-c4ccccc4)ncc3C2)cn1 was read as 3T3 cytotox -12.9%[138 µM], NPR1 antag 3.2%[70.6 µM], FLuc inh 44.7µM* and HEK cytotox inconclusive.
For COC(=O)[C@H](Cc1ccc(OC)cc1)NC(=O)[C@H]1CN(S(=O)(=O)c2ccccc2)CCN1C(=O)c1cccs1 the results were 3T3 cytotox inconclusive, NPR1 antag 3.1%, FLuc inh inactive and HEK cytotox 79.4µM*.
`Cc1ccc(NC(=O)c2ccc3c(c2)N(C)C2CCCCN2C3=O)cc1Cl` (centres undefined) gave 3T3 cytotox -18.3%, NPR1 antag -8.1%, FLuc inh inconclusive and HEK cytotox inconclusive.
`CCN1c2cc(C(=O)Nc3ccccc3C(=O)OC)ccc2C(=O)N2CCCCCC21` (centres undefined) gave 3T3 cytotox 20µM*, NPR1 antag -2.2%, FLuc inh inactive and HEK cytotox inconclusive.
`CCC(CC)C(=O)NC[C@@H]1C=C(C)[C@H](Cc2nc3ccc(OC)cc3[nH]2)C[C@H]1C(C)C` gave 3T3 cytotox inconclusive, NPR1 antag -22.1%[70.6 µM], FLuc inh inactive and HEK cytotox 44.7µM*.
